# Results as given in PubChem BioAssay.
# Records with an inconclusive call do not appear. Calls of active or inactive are those of the source.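 The calls were made as follows, unless noted: active = normalized viability below 100% at a tested concentration; inactive = the rest.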
# Key:
# [1] = viability loss in pontine glioma line – cell-based, SU-DIPG-XIII, MIPE4.0, CellTiter-Glo, qHTS, dose response (AID 1347061; cut-off not given, nearly all actives have AC50 up to about 37 µM;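 also: cells exposed to compound for 48 hours before readout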); conditions: CellTiter-Glo ATP luminescence
# [2] = viability loss in pontine glioma line – cell-based, JHH-DIPG-1, MIPE4.0, CellTiter-Glo, qHTS, dose response (AID 1347062; cut-off not given, nearly all actives have AC50 up to about 27 µM;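 as to AC50: cells exposed to compound for two days before readout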); conditions: JHH-DIPG-1 viability, CellTiter-Glo ATP luminescence
# [3] = viability loss in pontine glioma line – cell-based, SU-DIPG-IV, MIPE4.0, CellTiter-Glo, qHTS, dose response (AID 1347063; cut-off not given, nearly all actives have AC50 up to about 30 µM;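 also: compound exposure lasted 48 hours before the viability readout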); conditions: CellTiter-Glo ATP luminescence
# [4] = growth inhibition of DIPG cells – cell-based, MIPE4.0 library, CellTiter-Glo luminescence, qHTS (AID 1347066; cut-off not given, nearly all actives have AC50 up to about 30 µM;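 also: cells exposed to compound for 48 hours before readout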); conditions: SU-DIPG-VI viability, CellTiter-Glo ATP luminescence
# [5] = growth inhibition of DIPG cells – cell-based, MIPE5.0 library, qHTS (AID 1347068; cut-off not given, nearly all actives have IC50 up to about 30 µM;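 as to IC50: cells exposed to compound for 48 hours before viability readout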); conditions: SU-DIPG-XXV viability
# [6] = viability loss in pontine glioma line – cell-based, SU-DIPG-XIII, MIPE5.0, CellTiter-Glo, qHTS, dose response (AID 1347064; cut-off not given, nearly all actives have AC50 up to about 23 µM); conditions: CellTiter-Glo ATP luminescence
# [7] = viability loss in pontine glioma line – cell-based, SU-DIPG-XXV, MIPE5.0, CellTiter-Glo, qHTS, dose response (AID 1347065; cut-off not given, nearly all actives have AC50 up to about 26 µM;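 also: cells exposed to compound for 48 hours before ATP readout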); conditions: CellTiter-Glo ATP luminescence
# [8] = JHH-DIPG-1 glioma cell viability, MIPE5.0 library, CellTiter-Glo luminescence, qHTS (AID 1347067; cut-off not given, nearly all actives have AC50 up to about 26 µM;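 also: cells exposed to compound for 48 hours before readout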); conditions: JHH-DIPG-1 glioma viability, CellTiter-Glo ATP luminescence
# [9] = viability loss with induced miR-34 in A549 – imaging, A549 dox-inducible miR-34, nuclei and caspase counts, primary screen (AID 1347080;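 active = compounds whose cell count with miR-34 switched on is under 0.7 times the count with it off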); conditions: A549 miR-34 inducible, Hoechst nuclei count, 48 h
# [10] = galactose survival enhancers in mitochondrial complex I cybrids – cell-based, galactose medium, ATP luminescence, primary screen (AID 1645843;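 active = z-score of at least 1.8 in each of two replicates, scored against plate mean and spread of sample wells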;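 also: positive z means more ATP and so rescue of galactose-driven cybrid death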); conditions: complex I mutant cybrid cells, 72 h, stronger effect = higher value
# [11] = MELAS cybrid and Rieske KO viability enhancers – cell-based, MELAS cybrids, Rieske KO mouse fibroblasts, CellTiter-Glo, primary screen (AID 1508586;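 active = mean z-score across replicates of 1.96 or higher in either the MELAS or the Rieske mutant cell line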;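 also: z relative to plate mean and SD of compound and empty wells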); conditions: low glucose
# [12] = compounds altering HSF1 focus formation in cells – imaging, Selleck Cancer Library (AID 1347162; in the data active = plate-normalised HSF1 focus index below about 0.46); conditions: human cells, HSF1 nuclear foci imaging, at 10 µM; SSMD: measured here: HSF1 foci SSMD mean; cell count: measured here: cell number; plate-normalised HSF1 focus index: stronger effect = lower value
# [13] = drug combination growth inhibition, ovarian cancer – cell-based, oncology-focused library, rucaparib conditional, profiling panel (AID 1508598); conditions: patient-derived ovarian cancer cells, CellTiter-Glo viability, 144 h, stronger effect = lower value
# [14] = measured here: relative caspase fold change +Dox/-Dox
# [15] = measured here: total cells with miR-34 induction, stronger effect = lower value
# [16] = measured here: total cells without miR-34 induction
# [17] = stronger effect = lower value, cell number ratio, induced over uninduced
# [18] = MELAS cybrid survival, CellTiter-Glo 48 h, stronger effect = higher value
# [19] = Rieske KO mouse fibroblast survival, CellTiter-Glo 72 h
compound,measurement,setting,value
C[C@]12CC[C@H]3[C@@H](CCC4=CC(=O)CC[C@@H]43)[C@@H]1CC[C@@H]2OC(=O)CCc1ccccc1,outcome,[1],inactive
same,outcome,[2],inactive
same,outcome,[3],inactive
same,outcome,[4],inactive
same,outcome,[5],inactive
CCC(=O)OC1CCC2C3CCC4=CC(=O)CC[C@@]4(C)C3CC[C@]12C (some centres not stated),outcome,[2],inactive
same,outcome,[3],inactive
same,outcome,[4],inactive
C[C@@H]1[C@H](O)[C@@H](C)C=CC=CCCC=CC=CC=CC=C[C@H](O[C@H]2O[C@@H](C)[C@H](O)[C@@H](N)[C@H]2O)CC2O[C@](O)(C[C@@H](O)[C@H](O)CC[C@@H](O)C[C@@H](O)C[C@@H](O)CC(=O)O[C@H]1C)C[C@H](O)[C@H]2C(=O)O,outcome,[1],inactive
same,outcome,[2],inactive
same,outcome,[3],inactive
same,outcome,[4],inactive
CCOC(=O)Nc1ccc(NCc2ccc(F)cc2)cc1N,outcome,[1],inactive
same,outcome,[6],inactive
same,outcome,[7],inactive
same,outcome,[4],inactive
same,outcome,[8],inactive
same,outcome,[5],inactive
COc1ccc2c(c1)[C@]13CCCCC1C(C2)N(C)CC3 (some centres not stated),outcome,[2],inactive
same,outcome,[3],inactive
same,outcome,[4],inactive
same,fold change,[9]; stronger effect = lower value,0.884 (inactive)
same,fold change,[9]; [14],1.91
same,cell count,[9]; [15],7550
same,cell count,[9]; [16],8540
same,z-score,[10],0.055 (inactive)
CC[C@@H]1[C@@H](C)O[C@@](O)([C@@H](C)[C@H](O)[C@H](C)[C@H]2OC(=O)/C=C/C=C/[C@H](C)[C@@H]([C@@H](C)[C@@H](O)[C@H](C)[C@@]3(O)C[C@@H](O[C@H]4C[C@H](O)[C@H](O)[C@H](C)O4)[C@H](CC)[C@@H](C)O3)OC(=O)/C=C/C=C/[C@@H]2C)C[C@H]1O[C@H]1C[C@H](O)[C@H](O)[C@H](C)O1,AC50,[2],0.59 µM (active)
same,AC50,[3],0.743 µM (active)
same,AC50,[4],0.469 µM (active)
CC(C)(O)C(=O)Nc1ccc([N+](=O)[O-])c(C(F)(F)F)c1,AC50,[1],11.8 µM (active)
same,outcome,[6],inactive
same,outcome,[4],inactive
same,outcome,[5],inactive
COc1ccc(CC2NCCc3cc(OC)c(OC)cc32)cc1OC (configuration not stated),outcome,[1],inactive
same,outcome,[3],inactive
same,outcome,[4],inactive
same,fold change,[9]; [17],0.988 (inactive)
same,fold change,[9]; [14],0.746
same,cell count,[9]; [15],9220
same,cell count,[9]; [16],9330
same,z-score,[11]; [18],-0.321 (inactive)
same,z-score,[11]; [19],0.618
C[C@](O)(COc1ccc(C#N)cc1)C(=O)Nc1ccc(C#N)c(C(F)(F)F)c1,outcome,[2],inactive
same,outcome,[3],inactive
same,outcome,[6],inactive
same,outcome,[7],inactive
same,outcome,[4],inactive
same,outcome,[5],inactive
same,fold change,[9]; stronger effect = lower value,0.889 (inactive)
same,fold change,[9]; [14],1.23
same,cell count,[9]; [15],6840
same,cell count,[9]; [16],7700
same,z-score,[11]; [18],-0.434 (inactive)
same,z-score,[11]; [19],0.535
CO/C1=C/C(C)=C\[C@@H](C)[C@@H](O)[C@@H](C)C/C(C)=C\C=C/[C@H](OC)[C@@H]([C@@H](C)[C@@H](O)[C@H](C)[C@@]2(O)C[C@@H](O)[C@H](C)[C@@H](C(C)C)O2)OC1=O,AC50,[2],11.8 µM (active)
same,AC50,[3],9.35 µM (active)
same,AC50,[7],0.393 µM (active)
same,AC50,[4],3.72 µM (active)
same,AC50,[8],9.86 µM (active)
same,IC50,[5],0.0494 µM (active)
COC1(CS(=O)c2ccccc2)CCN(CCc2c[nH]c3ccc(F)cc23)CC1 (configuration not stated),outcome,[1],inactive
same,outcome,[2],inactive
same,outcome,[3],inactive
same,outcome,[6],inactive
same,outcome,[4],inactive
same,outcome,[8],inactive
same,outcome,[5],inactive
CCNC(=O)C[C@@H]1N=C(c2ccc(Cl)cc2)c2cc(OC)ccc2-n2c(C)nnc21,AC50,[2],7.43 µM (active)
same,outcome,[4],inactive
same,outcome,[8],inactive
same,outcome,[5],inactive
CC1(N2CCC(n3c([C@@H]4CCCNC4)nc4ccccc43)CC2)CCCCCCC1,outcome,[1],inactive
same,AC50,[2],14.8 µM (active)
same,IC50,[5],20.9 µM (active)
Cc1c(C(=O)Nc2cccc(C(F)(F)F)c2)cc(-c2ccccc2)n1CCCN1CCOCC1,AC50,[3],18.7 µM (active)
same,outcome,[6],inactive
CCCCCCCCCCCCCCCCSP(=O)([O-])OCC[N+](C)(C)C,fold change,[9]; [17],0.933 (inactive)
same,fold change,[9]; [14],0.479
same,cell count,[9]; [15],5080
same,cell count,[9]; [16],5450
C[C@H]1[C@@H](C(=O)C[C@H]2O[C@@H]3O[C@]4(C)CC[C@H]5[C@H](C)CC[C@@H]([C@H]2C)[C@@]35OO4)O[C@@H]2O[C@]3(C)CC[C@H]4[C@H](C)CC[C@@H]1[C@@]24OO3,outcome,[4],inactive
CC(=O)N1N=C(c2ccc(N)cc2)c2cc3c(cc2C[C@H]1C)OCO3,outcome,[6],inactive
same,outcome,[7],inactive
same,outcome,[8],inactive
same,outcome,[5],inactive
C[C@H](CCC(=O)O)C[C@H](C)C[C@H](C)C(=O)/C=C(\O)[C@H](C)C[C@H](C)C/C=C/[C@@H](C)[C@@H](O)[C@@H](C)[C@@H](O)C[C@@H]1CC[C@@](C)([C@H]2CC[C@@](C)([C@@H](C)O)O2)O1,fold change,[9]; [17],0.679 (active)
same,fold change,[9]; [14],0.922
same,cell count,[9]; [15],621
same,cell count,[9]; [16],914
CN=C(NS(=O)(=O)c1ccc(Cl)cc1)N1C[C@H](c2ccccc2)C(c2ccc(Cl)cc2)=N1,fold change,[9]; [17],0.982 (inactive)
same,fold change,[9]; [14],1.16
same,cell count,[9]; [15],5510
same,cell count,[9]; [16],5610
CCCCC/C=C\C/C=C\C/C=C\C/C=C\CCCC(=O)NCCCC(=O)O,fold change,[9]; [17],0.955 (inactive)
same,fold change,[9]; [14],1.25
same,cell count,[9]; [15],5500
same,cell count,[9]; [16],5760
C[C@H](Nc1ncnc2nc[nH]c12)c1nc2ccc(F)cc2c(=O)n1-c1ccccc1,AC50,[7],14.8 µM (active)
same,outcome,[5],inactive
Cn1cc(C2=C(c3cn(C4CCN(Cc5ccccn5)CC4)c4ccccc34)C(=O)NC2=O)c2ccccc21,outcome,[4],inactive
same,outcome,[5],inactive
same,fold change,[9]; [17],0.96 (inactive)
same,fold change,[9]; [14],1.18
same,cell count,[9]; [15],6030
same,cell count,[9]; [16],6280
same,SSMD,[12],0.559
same,cell count,[12],6710
same,plate-normalised HSF1 focus index,[12],1.03 (inactive)
same,z-score,[11]; [18],-0.204 (inactive)
same,z-score,[11]; [19],-2.05
same,viability,"[13]; at 0.000305 µM, OCI-C5x cells, with rucaparib 10 µM, 100% = cells with rucaparib alone",118% (inactive)
same,viability,"[13]; at 0.000305 µM, OCI-C5x cells, without rucaparib",151% (inactive)
same,viability,"[13]; at 0.000305 µM, OCI-P5x cells, with rucaparib 20 µM, 100% = cells with rucaparib alone",108% (inactive)
same,viability,"[13]; at 0.000305 µM, OCI-P5x cells, without rucaparib",115% (inactive)
same,viability,"[13]; at 0.00122 µM, OCI-C5x cells, with rucaparib 10 µM, 100% = cells with rucaparib alone",136% (inactive)
same,viability,"[13]; at 0.00122 µM, OCI-C5x cells, without rucaparib",148% (inactive)
same,viability,"[13]; at 0.00122 µM, OCI-P5x cells, with rucaparib 20 µM, 100% = cells with rucaparib alone",113% (inactive)
same,viability,"[13]; at 0.00122 µM, OCI-P5x cells, without rucaparib",105% (inactive)
same,viability,"[13]; at 0.00488 µM, OCI-C5x cells, with rucaparib 10 µM, 100% = cells with rucaparib alone",127% (inactive)
same,viability,"[13]; at 0.00488 µM, OCI-C5x cells, without rucaparib",136% (inactive)
same,viability,"[13]; at 0.00488 µM, OCI-P5x cells, with rucaparib 20 µM, 100% = cells with rucaparib alone",109% (inactive)
same,viability,"[13]; at 0.00488 µM, OCI-P5x cells, without rucaparib",105% (inactive)
same,viability,"[13]; at 0.0195 µM, OCI-C5x cells, with rucaparib 10 µM, 100% = cells with rucaparib alone",138% (inactive)
same,viability,"[13]; at 0.0195 µM, OCI-C5x cells, without rucaparib",144% (inactive)
same,viability,"[13]; at 0.0195 µM, OCI-P5x cells, with rucaparib 20 µM, 100% = cells with rucaparib alone",106% (inactive)
same,viability,"[13]; at 0.0195 µM, OCI-P5x cells, without rucaparib",98.4% (active)
same,viability,"[13]; at 0.0781 µM, OCI-C5x cells, with rucaparib 10 µM, 100% = cells with rucaparib alone",127% (inactive)
same,viability,"[13]; at 0.0781 µM, OCI-C5x cells, without rucaparib",149% (inactive)
same,viability,"[13]; at 0.0781 µM, OCI-P5x cells, with rucaparib 20 µM, 100% = cells with rucaparib alone",119% (inactive)
same,viability,"[13]; at 0.0781 µM, OCI-P5x cells, without rucaparib",105% (inactive)
same,viability,"[13]; at 0.313 µM, OCI-C5x cells, with rucaparib 10 µM, 100% = cells with rucaparib alone",136% (inactive)
same,viability,"[13]; at 0.313 µM, OCI-C5x cells, without rucaparib",146% (inactive)
same,viability,"[13]; at 0.313 µM, OCI-P5x cells, with rucaparib 20 µM, 100% = cells with rucaparib alone",111% (inactive)
same,viability,"[13]; at 0.313 µM, OCI-P5x cells, without rucaparib",93.7% (active)
same,viability,"[13]; at 1.25 µM, OCI-C5x cells, with rucaparib 10 µM, 100% = cells with rucaparib alone",149% (inactive)
same,viability,"[13]; at 1.25 µM, OCI-C5x cells, without rucaparib",156% (inactive)
same,viability,"[13]; at 1.25 µM, OCI-P5x cells, with rucaparib 20 µM, 100% = cells with rucaparib alone",113% (inactive)
same,viability,"[13]; at 1.25 µM, OCI-P5x cells, without rucaparib",92.6% (active)
same,viability,"[13]; at 5 µM, OCI-C5x cells, with rucaparib 10 µM, 100% = cells with rucaparib alone",159% (inactive)
same,viability,"[13]; at 5 µM, OCI-C5x cells, without rucaparib",140% (inactive)
same,viability,"[13]; at 5 µM, OCI-P5x cells, with rucaparib 20 µM, 100% = cells with rucaparib alone",102% (inactive)
same,viability,"[13]; at 5 µM, OCI-P5x cells, without rucaparib",99.4% (active)
